Results reported in PubChem BioAssay.
Values joined by “and” are separate entries in the source; they are usually repeats but may differ in a detail not shown here. Equal entries are not always repeated. Records with an inconclusive call do not appear. Some structures have more than one record in an assay (separate samples or runs), and their calls can disagree. Active and inactive are the calls of the source.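 Rule for the calls, unless noted: active = GFP signal, as percent of the solvent control, above the screen mean plus 3 SD, about 149; inconclusive = no reading because the compound's own fluorescence upset strain identification; inactive = the rest.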

Experiments:
[1] = yeast TOR pathway RPL19A-GFP modulators, primary screen, cell-based, S. cerevisiae, multiplex flow cytometry (AID 1862; in the data active = percent of DMSO control GFP below about 86%;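 note: lower values mimic rapamycin by blocking the RPL19A rise seen in DMSO cells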); conditions: S. cerevisiae RPL19A-GFP strain, flow cytometry fluorescence, 3 h; at 10 µM; stronger effect = lower value
[2] = modulators of MEP2-GFP levels in yeast, primary screen, S. cerevisiae, multiplex flow cytometry (AID 1867;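 active = GFP response, as percent of the DMSO control, above the screen-wide mean plus 3 SD, about 139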;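 note: median GFP channel fluorescence of barcode-gated MEP2-GFP cells measured by flow cytometry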); conditions: S. cerevisiae MEP2-GFP strain, 3 h, at 10 µM, stronger effect = higher value, 100% means same as DMSO wells
[3] = modulators of CIT2-GFP expression in yeast, primary screen, S. cerevisiae, GFP fusion, multiplex flow cytometry (AID 1870;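 active = percent response above a set limit, the screen-wide mean plus 3 SD, cut at about 130% in these data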;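 note: barcoded CIT2-GFP strain pooled with four other GFP strains with rapamycin as positive control; median GFP fluorescence per well over plate mean of DMSO wells so 100% = DMSO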); conditions: 3 h, at 10 µM, stronger effect = higher value
[4] = modulators of LAP4-GFP expression in yeast, primary screen, S. cerevisiae, multiplex flow cytometry (AID 1873); conditions: 3 h, at 10 µM, stronger effect = higher value
[5] = modulators of AGP1-GFP expression in yeast TOR pathway, primary screen, cell-based, multiplex flow cytometry, S. cerevisiae (AID 1887;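 active = GFP signal above the screen-wide mean plus 3 SD, that is over about 124.5% of the solvent control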;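 note: AGP1-GFP fusion strain of S. cerevisiae within a five-strain barcoded multiplex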); conditions: 3 h, at 10 µM, stronger effect = higher value
[6] = RPL19A-GFP modulators, yeast TOR pathway, confirmation, cell-based, S. cerevisiae, flow cytometry, cherry picks, mother/daughter gates (AID 2270;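 active = GFP response below 50% of the DMSO control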); conditions: S. cerevisiae RPL19A-GFP strain, 3 h, at 10 µM, stronger effect = lower value, 100 = same GFP as DMSO wells
[7] = LAP4-GFP expression modulators in yeast, confirmation, cell-based, cherry picks, flow cytometry, mother/daughter gates (AID 2271;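 active = GFP response above 150% of the DMSO control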;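 note: ratio of sample to DMSO plate mean so 100% equals DMSO level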); conditions: S. cerevisiae LAP4-GFP strain, 3 h, at 10 µM, stronger effect = higher value, 100 means same as DMSO control
[8] = modulators of MEP2-GFP levels in yeast, confirmation, S. cerevisiae, flow cytometry GFP, cherry picks (AID 2272;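 active = GFP response above 150% of the DMSO control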;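 note: ratio of well signal to plate DMSO mean so 100% equals DMSO level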); conditions: S. cerevisiae MEP2-GFP strain, 3 h, at 10 µM, stronger effect = higher value
[9] = modulators of CIT2-GFP expression in yeast, confirmation, S. cerevisiae, GFP fusion, cherry picks, mother/daughter gates (AID 2274;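 active = GFP response above 150% of the DMSO level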); conditions: S. cerevisiae CIT2-GFP strain, flow cytometry, 3 h, at 10 µM, stronger effect = higher value
[10] = inhibitors of CD8+ T cell-vesicle binding, pilot screen, LFA-1/ICAM-1 modulator project, MLPCN validation set, flow cytometry (AID 2523;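 active = response below a set limit, under 55% cells CD8-positive and vesicle-bound, and CD8 cells' 90th-percentile brightness under 279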;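 for vesicle binding response: mean PE anti-B7-1 fluorescence of CD8+ cells relative to row control; 100% = QL9-loaded vesicles with DMSO vehicle in the same plate row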); conditions: 2C mouse CD8+ T cells, at 7 µM, stronger effect = lower value; double positive events: measured here: CD8+/vesicle+ event percentage
[11] = target: Integrin beta-1 (Homo sapiens) + Integrin alpha-4 (Homo sapiens) (UniProt P13612+P05556); assay: inhibition of HUTS-21 binding to VLA-4, pilot screen, VLA-4 allosteric modulator project, U937 cells, HUTS-21 mAb, flow cytometry, validation set (AID 2674;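 active = inhibition above 50%, about 3 SD of the validation set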;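 note: antibody binding induced by the VLA-4 ligand LDV present at three times its Kd; 0% = LDV ligand with antibody and no compound and 100% = antibody without LDV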); conditions: HUTS-21 LIBS mAb binding, at 6.7 µM, stronger effect = higher value, binding induced by LDV ligand
Chain of Integrin beta-1 (Homo sapiens) + Integrin alpha-4 (Homo sapiens) (P05556 whole entry, looked up): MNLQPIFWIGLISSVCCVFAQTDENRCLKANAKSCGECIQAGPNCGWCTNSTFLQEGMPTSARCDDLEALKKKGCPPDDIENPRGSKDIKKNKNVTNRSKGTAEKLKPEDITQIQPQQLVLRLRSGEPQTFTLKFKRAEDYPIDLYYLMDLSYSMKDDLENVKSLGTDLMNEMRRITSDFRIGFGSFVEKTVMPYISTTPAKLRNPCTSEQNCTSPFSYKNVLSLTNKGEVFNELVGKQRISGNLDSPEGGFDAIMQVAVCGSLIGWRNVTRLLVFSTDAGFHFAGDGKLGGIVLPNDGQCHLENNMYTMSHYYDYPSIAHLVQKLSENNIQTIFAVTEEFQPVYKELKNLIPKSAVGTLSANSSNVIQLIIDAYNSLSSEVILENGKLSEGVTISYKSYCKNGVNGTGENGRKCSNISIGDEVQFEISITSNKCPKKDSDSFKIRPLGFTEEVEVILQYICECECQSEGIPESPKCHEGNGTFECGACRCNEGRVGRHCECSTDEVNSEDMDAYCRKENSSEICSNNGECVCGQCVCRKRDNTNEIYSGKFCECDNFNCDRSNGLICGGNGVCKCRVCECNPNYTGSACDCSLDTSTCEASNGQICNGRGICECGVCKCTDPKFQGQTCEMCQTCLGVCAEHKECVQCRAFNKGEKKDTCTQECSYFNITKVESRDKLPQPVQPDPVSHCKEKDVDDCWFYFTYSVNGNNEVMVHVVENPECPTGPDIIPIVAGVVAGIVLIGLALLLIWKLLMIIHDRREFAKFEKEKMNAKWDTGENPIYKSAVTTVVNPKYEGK
Chain of Integrin beta-1 (Homo sapiens) + Integrin alpha-4 (Homo sapiens) (P13612 whole entry, looked up): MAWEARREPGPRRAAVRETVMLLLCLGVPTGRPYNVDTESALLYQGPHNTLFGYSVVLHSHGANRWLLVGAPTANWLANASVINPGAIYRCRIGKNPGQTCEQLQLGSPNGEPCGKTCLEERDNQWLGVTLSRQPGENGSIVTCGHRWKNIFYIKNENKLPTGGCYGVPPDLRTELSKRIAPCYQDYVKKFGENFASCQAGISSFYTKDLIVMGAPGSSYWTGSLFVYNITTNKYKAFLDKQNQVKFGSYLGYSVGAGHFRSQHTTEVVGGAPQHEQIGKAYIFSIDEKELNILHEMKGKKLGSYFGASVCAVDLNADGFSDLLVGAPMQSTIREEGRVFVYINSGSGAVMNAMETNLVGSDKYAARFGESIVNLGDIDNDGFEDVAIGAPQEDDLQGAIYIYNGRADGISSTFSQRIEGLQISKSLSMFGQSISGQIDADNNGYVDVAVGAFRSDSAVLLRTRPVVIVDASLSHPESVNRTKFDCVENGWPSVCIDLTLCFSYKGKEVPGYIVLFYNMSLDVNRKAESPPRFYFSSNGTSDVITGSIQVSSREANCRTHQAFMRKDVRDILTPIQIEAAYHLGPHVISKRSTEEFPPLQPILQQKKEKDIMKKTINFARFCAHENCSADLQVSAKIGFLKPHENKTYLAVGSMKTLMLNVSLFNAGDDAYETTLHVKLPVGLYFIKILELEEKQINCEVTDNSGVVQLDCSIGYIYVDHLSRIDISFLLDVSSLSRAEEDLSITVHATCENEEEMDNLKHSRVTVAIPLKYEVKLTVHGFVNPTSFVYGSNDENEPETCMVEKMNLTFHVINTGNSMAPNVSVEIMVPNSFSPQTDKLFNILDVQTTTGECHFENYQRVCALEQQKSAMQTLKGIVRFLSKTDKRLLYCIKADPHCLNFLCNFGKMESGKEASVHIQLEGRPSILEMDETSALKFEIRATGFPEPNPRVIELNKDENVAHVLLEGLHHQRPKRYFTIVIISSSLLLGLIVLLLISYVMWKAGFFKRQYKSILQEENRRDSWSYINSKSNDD

[12] = superoxide lowering in aged yeast cells, pilot screen, validation compound set (AID 2706;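 active = superoxide response below 65% of plate, a cut near 3 SD across the whole screen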;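 note: yeast exposed to compound for one week at 30 degrees C before staining; 100% = mean of all compound wells on the same plate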); conditions: S. cerevisiae aging, superoxide DHE fluorescence; at 10 µM; stronger effect = lower value
[13] = target: Beta-adrenergic receptor kinase 1 (Homo sapiens) (UniProt P25098); assay: GRK2 binders displacing RNA aptamer, biochemical, validation, human GRK2, bead flow cytometry (AID 488806;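 active = aptamer binding inhibition above 30%, about 3 SD of noise from non-fluorescent compounds; inactive = inhibition at or below 30%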); conditions: bead-bound GRK2, FAM-aptamer displacement, at 10 µM, stronger effect = higher value
Chain of Beta-adrenergic receptor kinase 1 (Homo sapiens) (P25098 whole entry, looked up): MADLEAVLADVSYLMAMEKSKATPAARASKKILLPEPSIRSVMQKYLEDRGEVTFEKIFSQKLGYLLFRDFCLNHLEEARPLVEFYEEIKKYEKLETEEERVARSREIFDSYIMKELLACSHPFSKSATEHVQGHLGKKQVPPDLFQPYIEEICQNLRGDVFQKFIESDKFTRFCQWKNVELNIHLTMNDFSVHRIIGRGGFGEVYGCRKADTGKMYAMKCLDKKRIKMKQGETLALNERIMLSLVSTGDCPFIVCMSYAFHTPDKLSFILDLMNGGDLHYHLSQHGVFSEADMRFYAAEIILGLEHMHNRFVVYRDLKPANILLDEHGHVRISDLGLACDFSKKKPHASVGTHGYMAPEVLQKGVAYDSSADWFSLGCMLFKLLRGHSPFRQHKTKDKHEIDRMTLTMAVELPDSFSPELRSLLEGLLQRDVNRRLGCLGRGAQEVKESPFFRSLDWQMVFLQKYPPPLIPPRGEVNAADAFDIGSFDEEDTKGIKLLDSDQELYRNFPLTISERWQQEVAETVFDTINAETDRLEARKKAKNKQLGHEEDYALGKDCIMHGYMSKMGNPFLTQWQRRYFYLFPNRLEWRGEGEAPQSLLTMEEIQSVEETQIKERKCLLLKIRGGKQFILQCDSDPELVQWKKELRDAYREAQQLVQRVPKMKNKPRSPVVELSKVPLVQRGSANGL

[14] = target: Beta-2 adrenergic receptor (Homo sapiens) (UniProt P07550); assay: beta2AR agonists driving receptor internalization, pilot screen, cell-based, FAP fluorogen, flow cytometry, validation set (AID 504459;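 active = percent response above 42, roughly 3 SD of non-fluorescent test compounds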;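 note: agonist-driven loss of surface beta2AR via internalization measured by FAP dye flow cytometry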); conditions: Am2.2-beta2AR cells, FAP surface receptor flow cytometry; at 10 µM; stronger effect = higher value
Chain of Beta-2 adrenergic receptor (Homo sapiens) (P07550 whole entry, looked up): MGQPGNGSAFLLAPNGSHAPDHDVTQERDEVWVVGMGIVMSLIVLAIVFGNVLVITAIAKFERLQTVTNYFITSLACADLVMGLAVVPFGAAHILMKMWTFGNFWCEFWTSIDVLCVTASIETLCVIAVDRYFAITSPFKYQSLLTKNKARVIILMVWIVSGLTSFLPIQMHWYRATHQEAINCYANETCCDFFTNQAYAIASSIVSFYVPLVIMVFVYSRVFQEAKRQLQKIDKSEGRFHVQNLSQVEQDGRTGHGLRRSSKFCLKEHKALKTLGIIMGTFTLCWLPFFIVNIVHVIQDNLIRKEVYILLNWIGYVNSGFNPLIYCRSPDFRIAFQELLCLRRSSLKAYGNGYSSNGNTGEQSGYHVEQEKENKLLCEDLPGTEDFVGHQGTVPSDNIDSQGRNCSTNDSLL

[15] = target: AP-2 complex subunit beta (Homo sapiens) (UniProt P63010); assay: inhibitors of arrestin peptide binding to AP2, pilot screen, biochemical, validation set, GST-AP2 beads, flow cytometry (AID 504541;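 active = inhibition above 54%, about 3 SD of non-fluorescent compounds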;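 note: AP2 carries R879A mutation and is captured from E. coli lysate; bead-bound FITC arrestin peptide fluorescence measuring arrestin peptide binding to AP2; 0% = DMSO wells and 100% = excess unlabeled arrestin peptide control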); conditions: FITC arrestin peptide, at 10 µM, stronger effect = higher value, AP2 beta2 appendage fragment, R879A mutant
Chain of AP-2 complex subunit beta (Homo sapiens) (P63010 whole entry, looked up, the tested form may be a part, one chain of several): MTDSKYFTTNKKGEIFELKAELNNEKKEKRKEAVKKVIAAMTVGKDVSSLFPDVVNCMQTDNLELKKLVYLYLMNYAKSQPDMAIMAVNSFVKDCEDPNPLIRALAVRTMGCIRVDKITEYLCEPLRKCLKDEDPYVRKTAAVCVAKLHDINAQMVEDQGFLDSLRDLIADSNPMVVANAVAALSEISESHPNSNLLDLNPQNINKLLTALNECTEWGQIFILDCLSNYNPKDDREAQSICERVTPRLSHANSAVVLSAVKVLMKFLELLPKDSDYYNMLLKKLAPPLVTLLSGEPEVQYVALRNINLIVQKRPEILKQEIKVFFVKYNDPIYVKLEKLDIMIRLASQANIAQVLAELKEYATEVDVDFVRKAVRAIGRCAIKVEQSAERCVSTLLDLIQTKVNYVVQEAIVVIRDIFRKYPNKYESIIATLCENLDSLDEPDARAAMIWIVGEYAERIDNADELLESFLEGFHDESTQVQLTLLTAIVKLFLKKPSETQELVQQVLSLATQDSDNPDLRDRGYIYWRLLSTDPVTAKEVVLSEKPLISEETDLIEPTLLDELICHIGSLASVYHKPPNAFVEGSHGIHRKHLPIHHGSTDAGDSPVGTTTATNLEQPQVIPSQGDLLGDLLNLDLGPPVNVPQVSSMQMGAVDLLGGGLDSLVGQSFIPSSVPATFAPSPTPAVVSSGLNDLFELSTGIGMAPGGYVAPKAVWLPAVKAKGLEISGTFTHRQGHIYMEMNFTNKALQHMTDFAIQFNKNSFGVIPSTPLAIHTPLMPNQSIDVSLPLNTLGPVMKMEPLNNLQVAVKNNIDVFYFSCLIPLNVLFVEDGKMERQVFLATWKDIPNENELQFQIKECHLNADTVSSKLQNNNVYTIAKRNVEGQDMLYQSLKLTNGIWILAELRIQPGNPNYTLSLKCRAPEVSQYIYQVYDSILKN

[16] = yeast V-ATPase proton transport modulators, S. cerevisiae, pHLuorin, HTS validation (AID 504600; in the data active = response above about 15%;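 note: plate controls were DMSO for no effect and reference compound for full effect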); conditions: S. cerevisiae pHLuorin cytosolic pH, at 10 µM, stronger effect = higher value
[17] = test system: anti-desmoglein-3 scFv antibody binding to human DSG3; assay: inhibitors of anti-DSG3 scFv binding to DSG3, pilot screen, biochemical, validation compound set, bead-based, flow cytometry (AID 588368;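 active = binding below the plate cutoff, the plate median minus 3 SD, with a reading above zero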;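 note: signal is the median channel fluorescence of bead-bound GFP antibody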); conditions: Protein G beads, DSG3-Fc, scFv-GFP binding, at 10 µM, stronger effect = lower value
[18] = inhibitors of fungal efflux pumps CDR1, CDR2, MDR1, pilot screen, validation compound set, multiplex, phenotypic (AID 588506;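 active = efflux inhibition above 0.42, the validation set average plus 4 SD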;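 note: Nile Red retained in cells so higher fluorescence means more efflux inhibition; 0 = negative control wells and 1 = enniatin B 25 µM full block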); conditions: S. cerevisiae pump-expressing triplex, Nile Red efflux flow cytometry; at 10 µM; stronger effect = higher value; the pumps come from Candida albicans
[19] = target: ATP-binding cassette sub-family B member 6 (Homo sapiens) (UniProt Q9NP58); assay: ABCB6 transporter inhibitors, pilot screen, K562-ABCB6 cells, flow cytometry, validation set (AID 588550;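 active = inhibition above the screen-wide mean plus 3 SD, about 51%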;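 note: 0% = DMSO wells and 100% = benzethonium chloride 70 µM positive control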); conditions: K562-ABCB6 porphyrin accumulation, 1 h, at 10 µM, stronger effect = higher value
Chain of ATP-binding cassette sub-family B member 6 (Homo sapiens) (Q9NP58 whole entry, looked up): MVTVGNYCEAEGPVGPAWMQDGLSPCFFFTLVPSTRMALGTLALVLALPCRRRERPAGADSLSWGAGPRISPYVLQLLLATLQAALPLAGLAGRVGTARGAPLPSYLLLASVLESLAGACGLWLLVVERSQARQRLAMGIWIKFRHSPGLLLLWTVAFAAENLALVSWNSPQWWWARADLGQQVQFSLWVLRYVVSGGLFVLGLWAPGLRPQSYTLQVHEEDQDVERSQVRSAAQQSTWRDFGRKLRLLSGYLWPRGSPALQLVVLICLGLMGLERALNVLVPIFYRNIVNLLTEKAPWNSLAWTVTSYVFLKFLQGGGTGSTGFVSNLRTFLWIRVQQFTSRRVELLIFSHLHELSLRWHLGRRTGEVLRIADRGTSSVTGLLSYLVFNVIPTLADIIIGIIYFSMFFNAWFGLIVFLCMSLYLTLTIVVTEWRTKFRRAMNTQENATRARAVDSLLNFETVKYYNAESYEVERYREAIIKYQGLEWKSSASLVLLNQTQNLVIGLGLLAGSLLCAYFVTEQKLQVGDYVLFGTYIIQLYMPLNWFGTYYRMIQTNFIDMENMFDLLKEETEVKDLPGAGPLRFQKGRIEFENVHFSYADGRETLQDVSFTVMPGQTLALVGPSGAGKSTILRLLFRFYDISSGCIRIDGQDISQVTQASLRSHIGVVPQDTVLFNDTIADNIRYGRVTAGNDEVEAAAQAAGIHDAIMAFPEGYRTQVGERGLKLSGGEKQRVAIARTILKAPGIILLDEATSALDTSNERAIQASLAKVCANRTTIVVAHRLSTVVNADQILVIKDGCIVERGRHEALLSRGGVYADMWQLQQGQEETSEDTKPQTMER

[20] = promoters of myeloid differentiation in arrested cells, primary screen, cell-based, GFP/MAC1 double positive, flow cytometry, validation set (AID 588685;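 active = differentiation response of at least 50%, scaled between solvent and reference control, from cells with both markers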;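 note: compound exposure lasts four days before antibody staining and flow analysis; 0% = DMSO wells and 100% = 5 µM fulvestrant positive control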); conditions: ER-HoxA9 marrow cells, stronger effect = higher value, normalized: vehicle 0, fulvestrant 100
[21] = measured here: daughter cell gate
[22] = measured here: mother cell gate
[23] = measured here: daughter cell gate response
[24] = measured here: mother cell gate response

CN(C)CCCN1c2ccccc2Sc2ccc(Cl)cc21
percent of DMSO control GFP [1]: 84.9% (active) and 109% (inactive)
GFP response vs DMSO [2]: 148% (active) and 129% (inactive)
percent response of DMSO control [3]: 88.6% (inactive) and 116% (inactive)
GFP response vs DMSO [4]: 83.1% (inactive) and 94.1% (inactive)
GFP response, % of DMSO [5]: 91.5% (inactive) and 115% (inactive)
GFP response vs DMSO [6]: 101% (inactive)
GFP response vs DMSO [6, 21]: 101%
GFP response vs DMSO [6, 22]: 102%
GFP response relative to DMSO [7]: 95% (inactive)
GFP response relative to DMSO [7, 23]: 100%
GFP response relative to DMSO [7, 24]: 97.2%
GFP response vs DMSO [8]: 100% (inactive)
GFP response, % of DMSO [9]: 106% (inactive)
GFP response, % of DMSO [9, 21]: 103%
GFP response, % of DMSO [9, 22]: 107%
double positive events [10]: 64.9% and 70.6%
vesicle binding response [10]: 163% (inactive) and 432% (inactive)
inhibition [11]: 7.43% (inactive) and 1.61% (inactive)
superoxide response (% of plate) [12]: 98.3% (inactive) and 93.3% (inactive)
aptamer binding inhibition [13]: -6% (inactive) and -20% (inactive)
response [14]: 17.4% (inactive) and 15.9% (inactive)
inhibition [15]: -3.39% (inactive) and -5.93% (inactive)
response [16]: 10.8% (inactive) and 0.91% (inactive)
binding (% of control) [17]: 107% (inactive) and 114% (inactive)
efflux inhibition (fraction of control) [18]: -0.17 (inactive) and 0.55 (active)
inhibition [19]: 10% (inactive) and 13% (inactive)
differentiation response [20]: -7.37% (inactive) and 5.73% (inactive)

O=c1cnn([C@@H]2O[C@H](CO)[C@@H](O)[C@H]2O)c(=O)[nH]1
percent of DMSO control GFP [1]: 84.9% (active)
GFP response vs DMSO [2]: 88.8% (inactive)
percent response of DMSO control [3]: 80.8% (inactive)
GFP response vs DMSO [4]: 129% (inactive)
GFP response, % of DMSO [5]: 98% (inactive)
GFP response vs DMSO [6]: 80.6% (inactive)
GFP response vs DMSO [6, 21]: 81%
GFP response vs DMSO [6, 22]: 81.6%
GFP response relative to DMSO [7]: 109% (inactive)
GFP response relative to DMSO [7, 23]: 104%
GFP response relative to DMSO [7, 24]: 109%
GFP response vs DMSO [8]: 93.3% (inactive)
GFP response, % of DMSO [9]: 77.7% (inactive)
GFP response, % of DMSO [9, 21]: 77.9%
GFP response, % of DMSO [9, 22]: 74.6%
double positive events [10]: 62.2%
vesicle binding response [10]: 127% (inactive)
inhibition [11]: 13.4% (inactive)
superoxide response (% of plate) [12]: 124% (inactive)
aptamer binding inhibition [13]: 1% (inactive)
response [14]: -10.1% (inactive)
inhibition [15]: -3.47% (inactive)
response [16]: -1.24% (inactive)
binding (% of control) [17]: 107% (inactive)
efflux inhibition (fraction of control) [18]: -0.04 (inactive)
inhibition [19]: 0% (inactive)
differentiation response [20]: 1.91% (inactive)

NS(=O)(=O)c1cc2c(cc1C(F)(F)F)NC(Cc1ccccc1)NS2(=O)=O (stereo unspecified)
percent of DMSO control GFP [1]: 89.8% (inactive)
GFP response vs DMSO [2]: 140% (active)
percent response of DMSO control [3]: 106% (inactive)
GFP response vs DMSO [4]: 82.5% (inactive)
GFP response, % of DMSO [5]: 90.8% (inactive)
GFP response vs DMSO [6]: 95% (inactive)
GFP response vs DMSO [6, 21]: 96%
GFP response vs DMSO [6, 22]: 97.1%
GFP response relative to DMSO [7]: 97.7% (inactive)
GFP response relative to DMSO [7, 23]: 96.5%
GFP response relative to DMSO [7, 24]: 97.5%
GFP response vs DMSO [8]: 97.5% (inactive)
GFP response, % of DMSO [9]: 102% (inactive)
GFP response, % of DMSO [9, 21]: 104%
GFP response, % of DMSO [9, 22]: 104%
double positive events [10]: 64.3%
vesicle binding response [10]: 176% (inactive)
inhibition [11]: 7.43% (inactive)
superoxide response (% of plate) [12]: 85% (inactive)
aptamer binding inhibition [13]: 7% (inactive)
response [14]: 1.02% (inactive)
inhibition [15]: 21.3% (inactive)
response [16]: -2.03% (inactive)
binding (% of control) [17]: 97.4% (inactive)
efflux inhibition (fraction of control) [18]: 0.05 (inactive)
inhibition [19]: 6% (inactive)
differentiation response [20]: -0.82% (inactive)
